Reference: ChEMBL document CHEMBL1961873, “Compounds: GSK PKIS; Assays: Nanosyn kinase panel” (2012)

Experiments:
[1] = target: Protein kinase C gamma type (Homo sapiens) (UniProt P05129); conditions: at 1 µM;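 further: each value is an averaged percent inhibition of the enzyme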
[2] = target: T1, Protein kinase C iota type (Homo sapiens) (UniProt P41743); conditions: at 0.1 µM
T1 sequence (whole entry): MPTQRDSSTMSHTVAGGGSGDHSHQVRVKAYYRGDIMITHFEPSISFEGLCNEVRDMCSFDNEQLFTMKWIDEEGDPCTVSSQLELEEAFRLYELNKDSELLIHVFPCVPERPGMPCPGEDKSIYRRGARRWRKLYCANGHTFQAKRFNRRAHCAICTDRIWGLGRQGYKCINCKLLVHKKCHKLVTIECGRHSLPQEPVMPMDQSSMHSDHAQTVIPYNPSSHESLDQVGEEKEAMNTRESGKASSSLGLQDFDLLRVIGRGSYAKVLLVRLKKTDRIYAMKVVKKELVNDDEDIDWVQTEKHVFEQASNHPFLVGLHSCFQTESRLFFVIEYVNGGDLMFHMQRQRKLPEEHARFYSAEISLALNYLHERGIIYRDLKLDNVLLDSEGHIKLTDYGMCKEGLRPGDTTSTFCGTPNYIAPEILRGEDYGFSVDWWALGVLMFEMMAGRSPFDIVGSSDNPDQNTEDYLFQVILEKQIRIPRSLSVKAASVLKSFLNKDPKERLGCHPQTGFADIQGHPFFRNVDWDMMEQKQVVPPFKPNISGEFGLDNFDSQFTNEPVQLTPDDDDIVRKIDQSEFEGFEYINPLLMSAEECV

[3] = target: T1, Protein kinase C iota type (Homo sapiens); conditions: at 1 µM
[4] = target: Protein kinase C theta type (Homo sapiens) (UniProt Q04759); conditions: at 0.1 µM
Protein kinase C theta type (Homo sapiens), sequence (Q04759 whole entry, looked up): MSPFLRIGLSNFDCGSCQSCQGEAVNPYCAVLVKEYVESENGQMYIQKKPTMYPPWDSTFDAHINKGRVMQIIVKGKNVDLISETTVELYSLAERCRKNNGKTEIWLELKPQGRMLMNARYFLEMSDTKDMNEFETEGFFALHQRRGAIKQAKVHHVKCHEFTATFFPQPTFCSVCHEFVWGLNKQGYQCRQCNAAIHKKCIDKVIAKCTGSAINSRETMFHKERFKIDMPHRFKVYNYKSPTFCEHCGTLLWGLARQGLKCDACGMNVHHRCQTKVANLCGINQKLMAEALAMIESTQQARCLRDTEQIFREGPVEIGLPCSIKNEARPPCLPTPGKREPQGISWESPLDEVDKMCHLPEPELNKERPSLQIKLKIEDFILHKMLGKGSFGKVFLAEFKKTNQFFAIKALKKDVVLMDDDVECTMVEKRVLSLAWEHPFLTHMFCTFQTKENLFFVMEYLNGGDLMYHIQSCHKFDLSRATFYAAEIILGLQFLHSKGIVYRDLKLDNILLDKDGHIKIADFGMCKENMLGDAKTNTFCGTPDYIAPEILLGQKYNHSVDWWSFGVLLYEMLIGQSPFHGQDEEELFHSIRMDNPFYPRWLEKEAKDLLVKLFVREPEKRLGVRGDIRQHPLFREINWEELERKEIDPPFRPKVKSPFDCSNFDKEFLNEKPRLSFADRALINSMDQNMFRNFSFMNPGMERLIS

[5] = target: Protein kinase C theta type (Homo sapiens) (UniProt Q04759); conditions: at 1 µM
[6] = target: Protein kinase C beta type (Homo sapiens) (UniProt P05771); conditions: at 0.1 µM
Protein kinase C beta type (Homo sapiens), sequence (P05771 2-671 limits assumed): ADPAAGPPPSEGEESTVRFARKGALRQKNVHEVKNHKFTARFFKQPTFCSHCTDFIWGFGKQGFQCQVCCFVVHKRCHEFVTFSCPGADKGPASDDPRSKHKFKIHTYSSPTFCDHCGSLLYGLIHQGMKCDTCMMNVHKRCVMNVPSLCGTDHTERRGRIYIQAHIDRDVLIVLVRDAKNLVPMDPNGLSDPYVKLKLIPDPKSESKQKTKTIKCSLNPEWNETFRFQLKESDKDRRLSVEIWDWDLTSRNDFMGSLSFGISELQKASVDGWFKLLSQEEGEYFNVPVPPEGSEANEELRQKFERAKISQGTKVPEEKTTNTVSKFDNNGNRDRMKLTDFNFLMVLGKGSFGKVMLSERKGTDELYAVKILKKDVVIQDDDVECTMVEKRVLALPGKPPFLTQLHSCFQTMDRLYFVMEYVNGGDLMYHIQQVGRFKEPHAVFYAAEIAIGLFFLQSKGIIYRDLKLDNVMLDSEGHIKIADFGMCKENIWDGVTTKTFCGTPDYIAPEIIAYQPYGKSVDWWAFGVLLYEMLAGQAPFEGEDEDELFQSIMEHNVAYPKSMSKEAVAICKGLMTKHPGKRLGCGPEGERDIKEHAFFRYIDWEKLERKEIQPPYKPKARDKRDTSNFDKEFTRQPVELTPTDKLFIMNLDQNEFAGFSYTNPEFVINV

[7] = target: Protein kinase C beta type (Homo sapiens) (UniProt P05771); conditions: at 1 µM
[8] = target: T2, Serine/threonine-protein kinase D1 (Homo sapiens) (UniProt Q15139); conditions: at 0.1 µM
T2 sequence (whole entry): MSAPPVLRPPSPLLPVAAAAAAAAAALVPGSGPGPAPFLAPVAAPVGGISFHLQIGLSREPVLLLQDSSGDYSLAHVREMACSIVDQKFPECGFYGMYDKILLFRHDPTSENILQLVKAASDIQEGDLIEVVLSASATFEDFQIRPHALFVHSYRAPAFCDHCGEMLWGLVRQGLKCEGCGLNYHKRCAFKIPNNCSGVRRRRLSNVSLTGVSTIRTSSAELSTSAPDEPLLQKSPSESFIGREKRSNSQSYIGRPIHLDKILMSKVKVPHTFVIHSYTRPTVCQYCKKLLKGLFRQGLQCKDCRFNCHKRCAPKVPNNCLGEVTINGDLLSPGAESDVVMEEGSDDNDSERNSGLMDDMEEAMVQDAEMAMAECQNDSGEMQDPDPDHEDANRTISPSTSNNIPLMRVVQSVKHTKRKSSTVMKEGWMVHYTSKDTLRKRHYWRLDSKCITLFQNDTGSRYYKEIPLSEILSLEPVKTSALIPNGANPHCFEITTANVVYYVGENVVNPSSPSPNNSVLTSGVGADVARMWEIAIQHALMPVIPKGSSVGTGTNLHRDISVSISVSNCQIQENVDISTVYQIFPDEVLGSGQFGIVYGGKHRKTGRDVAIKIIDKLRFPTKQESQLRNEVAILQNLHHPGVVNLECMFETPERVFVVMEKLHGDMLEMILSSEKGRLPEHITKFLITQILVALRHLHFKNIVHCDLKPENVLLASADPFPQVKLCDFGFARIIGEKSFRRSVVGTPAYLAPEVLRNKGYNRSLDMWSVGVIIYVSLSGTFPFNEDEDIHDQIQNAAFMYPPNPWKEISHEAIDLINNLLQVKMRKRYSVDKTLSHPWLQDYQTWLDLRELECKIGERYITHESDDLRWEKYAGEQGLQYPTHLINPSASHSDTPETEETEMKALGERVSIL

[9] = target: T2, Serine/threonine-protein kinase D1 (Homo sapiens); conditions: at 1 µM
[10] = target: T3, Serine/threonine-protein kinase D2 (Homo sapiens) (UniProt Q9BZL6); conditions: at 0.1 µM
T3 sequence (whole entry): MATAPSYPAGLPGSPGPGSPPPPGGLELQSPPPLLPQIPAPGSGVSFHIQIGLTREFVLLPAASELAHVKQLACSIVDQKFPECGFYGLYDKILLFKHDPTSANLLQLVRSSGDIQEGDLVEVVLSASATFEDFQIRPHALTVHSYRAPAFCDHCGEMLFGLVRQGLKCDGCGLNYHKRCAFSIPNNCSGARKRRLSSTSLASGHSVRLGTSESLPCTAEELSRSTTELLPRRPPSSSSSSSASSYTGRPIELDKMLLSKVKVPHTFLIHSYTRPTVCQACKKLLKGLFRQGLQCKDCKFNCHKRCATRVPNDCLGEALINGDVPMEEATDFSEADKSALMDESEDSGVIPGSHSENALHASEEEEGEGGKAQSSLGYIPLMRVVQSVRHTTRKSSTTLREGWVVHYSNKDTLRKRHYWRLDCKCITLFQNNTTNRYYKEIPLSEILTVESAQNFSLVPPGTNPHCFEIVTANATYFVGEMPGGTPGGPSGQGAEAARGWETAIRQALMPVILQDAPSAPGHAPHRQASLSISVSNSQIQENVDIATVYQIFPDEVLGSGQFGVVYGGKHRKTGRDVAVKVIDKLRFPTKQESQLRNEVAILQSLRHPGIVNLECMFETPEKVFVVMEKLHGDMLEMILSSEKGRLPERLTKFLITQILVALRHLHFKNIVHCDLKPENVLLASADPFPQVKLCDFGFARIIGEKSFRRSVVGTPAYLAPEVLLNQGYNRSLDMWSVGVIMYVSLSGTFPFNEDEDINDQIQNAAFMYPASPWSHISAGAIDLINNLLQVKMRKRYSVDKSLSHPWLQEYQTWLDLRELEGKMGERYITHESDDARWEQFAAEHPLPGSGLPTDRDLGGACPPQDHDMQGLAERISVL

[11] = target: T3, Serine/threonine-protein kinase D2 (Homo sapiens); conditions: at 1 µM
[12] = target: T4, Serine/threonine-protein kinase D3 (Homo sapiens) (UniProt O94806); conditions: at 0.1 µM
T4 sequence (whole entry): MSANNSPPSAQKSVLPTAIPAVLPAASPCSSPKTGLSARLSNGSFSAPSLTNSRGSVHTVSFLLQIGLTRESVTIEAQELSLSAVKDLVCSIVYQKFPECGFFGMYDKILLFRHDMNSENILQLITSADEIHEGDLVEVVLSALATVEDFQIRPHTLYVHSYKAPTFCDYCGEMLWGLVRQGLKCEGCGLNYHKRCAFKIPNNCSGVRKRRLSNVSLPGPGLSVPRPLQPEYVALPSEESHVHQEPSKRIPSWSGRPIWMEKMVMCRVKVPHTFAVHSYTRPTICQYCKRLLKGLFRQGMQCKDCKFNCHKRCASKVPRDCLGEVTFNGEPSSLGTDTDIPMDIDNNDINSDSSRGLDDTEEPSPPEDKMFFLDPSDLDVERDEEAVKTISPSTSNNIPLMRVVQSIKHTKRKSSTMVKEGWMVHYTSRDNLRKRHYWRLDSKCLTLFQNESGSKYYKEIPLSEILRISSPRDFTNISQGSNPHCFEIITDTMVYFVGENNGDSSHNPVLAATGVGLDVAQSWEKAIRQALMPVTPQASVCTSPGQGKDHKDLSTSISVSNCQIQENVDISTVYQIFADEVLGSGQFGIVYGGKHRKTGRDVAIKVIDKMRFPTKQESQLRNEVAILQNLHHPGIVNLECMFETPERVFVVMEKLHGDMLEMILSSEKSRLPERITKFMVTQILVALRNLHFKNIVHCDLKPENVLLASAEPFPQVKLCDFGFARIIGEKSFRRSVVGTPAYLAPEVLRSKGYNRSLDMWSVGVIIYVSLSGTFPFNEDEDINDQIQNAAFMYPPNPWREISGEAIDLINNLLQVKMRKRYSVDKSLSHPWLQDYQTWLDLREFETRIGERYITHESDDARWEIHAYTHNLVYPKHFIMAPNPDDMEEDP

[13] = target: T4, Serine/threonine-protein kinase D3 (Homo sapiens); conditions: at 1 µM
[14] = target: T5, cGMP-dependent protein kinase 1 (Homo sapiens) (UniProt Q13976); conditions: at 0.1 µM
T5 sequence (whole entry): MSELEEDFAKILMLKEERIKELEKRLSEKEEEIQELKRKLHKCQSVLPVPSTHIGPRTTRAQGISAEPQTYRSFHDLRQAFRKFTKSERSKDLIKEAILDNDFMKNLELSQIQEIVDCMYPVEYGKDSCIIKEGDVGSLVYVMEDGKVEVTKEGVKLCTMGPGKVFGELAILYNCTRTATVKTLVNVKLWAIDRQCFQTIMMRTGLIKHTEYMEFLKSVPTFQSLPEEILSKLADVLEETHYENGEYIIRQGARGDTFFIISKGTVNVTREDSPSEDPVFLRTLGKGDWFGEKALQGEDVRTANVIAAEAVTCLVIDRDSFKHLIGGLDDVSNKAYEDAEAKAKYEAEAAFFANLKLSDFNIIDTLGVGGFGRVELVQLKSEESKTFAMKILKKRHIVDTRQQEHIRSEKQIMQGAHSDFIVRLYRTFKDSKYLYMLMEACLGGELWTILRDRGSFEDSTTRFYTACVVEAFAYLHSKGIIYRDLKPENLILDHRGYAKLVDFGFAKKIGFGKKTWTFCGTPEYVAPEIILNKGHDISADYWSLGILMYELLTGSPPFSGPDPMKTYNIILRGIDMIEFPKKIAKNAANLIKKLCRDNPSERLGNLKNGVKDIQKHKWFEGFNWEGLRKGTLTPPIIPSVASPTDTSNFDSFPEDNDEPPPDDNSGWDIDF

[15] = target: T5, cGMP-dependent protein kinase 1 (Homo sapiens); conditions: at 1 µM
[16] = target: T6, cGMP-dependent protein kinase 2 (Homo sapiens) (UniProt Q13237); conditions: at 0.1 µM
T6 sequence (whole entry): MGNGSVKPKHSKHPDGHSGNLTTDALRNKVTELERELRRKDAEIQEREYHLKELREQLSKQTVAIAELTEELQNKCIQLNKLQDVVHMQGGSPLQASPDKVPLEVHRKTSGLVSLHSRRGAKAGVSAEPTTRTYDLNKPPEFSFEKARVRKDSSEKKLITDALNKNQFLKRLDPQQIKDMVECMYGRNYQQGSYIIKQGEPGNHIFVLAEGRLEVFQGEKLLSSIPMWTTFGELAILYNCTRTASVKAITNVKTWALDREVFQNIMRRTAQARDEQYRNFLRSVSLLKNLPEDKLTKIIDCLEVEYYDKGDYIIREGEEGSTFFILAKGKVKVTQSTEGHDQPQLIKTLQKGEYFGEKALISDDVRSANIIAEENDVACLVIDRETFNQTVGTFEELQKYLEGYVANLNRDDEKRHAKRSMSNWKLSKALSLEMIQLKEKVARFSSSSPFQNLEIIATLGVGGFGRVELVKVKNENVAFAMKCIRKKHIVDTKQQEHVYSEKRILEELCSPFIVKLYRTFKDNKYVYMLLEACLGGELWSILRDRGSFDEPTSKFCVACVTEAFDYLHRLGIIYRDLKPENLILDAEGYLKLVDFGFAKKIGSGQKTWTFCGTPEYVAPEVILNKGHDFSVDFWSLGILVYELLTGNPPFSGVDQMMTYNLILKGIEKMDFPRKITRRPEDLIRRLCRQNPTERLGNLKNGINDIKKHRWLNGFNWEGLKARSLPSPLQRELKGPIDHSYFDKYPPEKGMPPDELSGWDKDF

[17] = target: T6, cGMP-dependent protein kinase 2 (Homo sapiens); conditions: at 1 µM
[18] = target: T7, cAMP-dependent protein kinase catalytic subunit PRKX (Homo sapiens) (UniProt P51817); conditions: at 0.1 µM
T7 sequence (whole entry): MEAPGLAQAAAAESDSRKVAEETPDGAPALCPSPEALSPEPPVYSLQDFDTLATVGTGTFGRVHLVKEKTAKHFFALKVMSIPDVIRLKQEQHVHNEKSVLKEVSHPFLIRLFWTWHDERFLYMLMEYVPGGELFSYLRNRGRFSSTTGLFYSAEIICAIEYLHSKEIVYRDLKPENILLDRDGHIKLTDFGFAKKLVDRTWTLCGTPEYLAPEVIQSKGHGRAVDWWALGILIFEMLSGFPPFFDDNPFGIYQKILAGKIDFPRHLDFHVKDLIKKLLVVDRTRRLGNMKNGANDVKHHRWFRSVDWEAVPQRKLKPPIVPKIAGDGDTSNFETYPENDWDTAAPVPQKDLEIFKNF

[19] = target: T7, cAMP-dependent protein kinase catalytic subunit PRKX (Homo sapiens); conditions: at 1 µM
[20] = target: Rho-associated protein kinase 1 (Homo sapiens) (UniProt Q13464); conditions: at 0.1 µM;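 further: values are mean percent inhibition of ROCK1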
Rho-associated protein kinase 1 (Homo sapiens), sequence (Q13464 2-1354 limits assumed): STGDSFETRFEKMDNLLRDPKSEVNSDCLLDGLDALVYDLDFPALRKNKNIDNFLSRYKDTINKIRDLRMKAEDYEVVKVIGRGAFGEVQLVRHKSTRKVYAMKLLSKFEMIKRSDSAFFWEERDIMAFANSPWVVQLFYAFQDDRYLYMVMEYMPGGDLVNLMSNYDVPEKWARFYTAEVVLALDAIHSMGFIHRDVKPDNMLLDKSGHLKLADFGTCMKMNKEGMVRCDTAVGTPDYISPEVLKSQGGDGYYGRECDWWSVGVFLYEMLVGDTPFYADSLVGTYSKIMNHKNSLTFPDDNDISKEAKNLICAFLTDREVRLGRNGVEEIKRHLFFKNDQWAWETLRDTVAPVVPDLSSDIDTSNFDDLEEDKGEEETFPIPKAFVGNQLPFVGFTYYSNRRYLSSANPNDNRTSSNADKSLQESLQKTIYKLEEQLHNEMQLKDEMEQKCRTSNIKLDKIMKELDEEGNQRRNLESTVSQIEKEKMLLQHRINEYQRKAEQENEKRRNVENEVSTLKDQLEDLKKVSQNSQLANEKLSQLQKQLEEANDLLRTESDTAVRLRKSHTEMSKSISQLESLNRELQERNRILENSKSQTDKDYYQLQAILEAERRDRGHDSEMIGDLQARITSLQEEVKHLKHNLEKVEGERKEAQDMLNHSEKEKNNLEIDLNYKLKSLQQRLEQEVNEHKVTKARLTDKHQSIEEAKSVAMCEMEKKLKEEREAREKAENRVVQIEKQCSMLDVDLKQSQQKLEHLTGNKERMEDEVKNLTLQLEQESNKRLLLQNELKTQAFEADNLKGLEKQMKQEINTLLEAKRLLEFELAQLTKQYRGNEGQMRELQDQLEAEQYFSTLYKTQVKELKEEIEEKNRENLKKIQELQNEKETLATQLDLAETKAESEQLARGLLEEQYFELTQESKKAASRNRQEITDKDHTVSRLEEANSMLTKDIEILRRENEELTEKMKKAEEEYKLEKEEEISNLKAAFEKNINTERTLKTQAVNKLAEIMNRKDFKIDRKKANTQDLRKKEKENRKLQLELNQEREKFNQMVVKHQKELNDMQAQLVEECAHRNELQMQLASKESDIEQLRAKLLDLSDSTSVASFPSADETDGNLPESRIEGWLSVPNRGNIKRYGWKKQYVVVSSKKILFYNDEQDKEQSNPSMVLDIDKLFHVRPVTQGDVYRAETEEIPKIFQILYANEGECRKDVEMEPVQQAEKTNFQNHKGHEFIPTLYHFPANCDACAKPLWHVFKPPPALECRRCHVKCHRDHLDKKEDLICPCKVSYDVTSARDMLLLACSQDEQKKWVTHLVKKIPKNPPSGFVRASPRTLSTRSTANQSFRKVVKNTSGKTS

SMILES | inhibition [1] | inhibition [2] | inhibition [3] | inhibition [4] | inhibition [5] | inhibition [6] | inhibition [7] | inhibition [8] | inhibition [9] | inhibition [10] | inhibition [11] | inhibition [12] | inhibition [13] | inhibition [14] | inhibition [15] | inhibition [16] | inhibition [17] | inhibition [18] | inhibition [19] | inhibition [20]
CN1CCN(C(=O)c2ccc(NC(=O)Nc3ccc(N(C)c4ccnc(Nc5ccc(CS(C)(=O)=O)cc5)n4)cc3)cc2)CC1 | 2.89% | -0.67% | -0.1% | 1.17% | 1.43% | 1.51% | 2.4% | 2.19% | 6.28% | 2.12% | 3.43% | 1.06% | 3.69% | 1.76% | 3.23% | 1.26% | 1.71% | 1.71% | 0.77% | 2.82%
NC(=O)c1cccc(Nc2nccc(Nc3cccc(F)c3)n2)c1 | 4.93% | -0.38% | -1.03% | 0.79% | 0.72% | 2.1% | 4.84% | 1.93% | 4.25% | 0.71% | 0.2% | 0.7% | 1.01% | 0.12% | -0.32% | 0.77% | 0.47% | 1.19% | 0.35% | 0.28%
CCS(=O)(=O)c1ccc(OC)c(Nc2ncc(-c3cccc(OC)c3)o2)c1 | 3.87% | 1.8% | 3.38% | 1.22% | 0.3% | 0.6% | 2.93% | 2.32% | 4.41% | 2.35% | 3.71% | 3.28% | 3.64% | 1.45% | 2.34% | 0.25% | 2.95% | 0.28% | -2.35% | 0.26%
CCn1c(-c2nonc2N)nc2c(C#CC(C)(C)O)nc(OCCNC)cc21 | 8.19% | 0.89% | 1.21% | 15.7% | 61.1% | 1.53% | 10.8% | 4.31% | 12.9% | 4.9% | 7.32% | 4.82% | 9.81% | 9.59% | 44.8% | 39.3% | 70.9% | 21.5% | 65.9% | 3.08%
